From PubChem BioAssay (NCATS)
Where “and” joins values, the source holds several entries; their conditions need not be identical. Equal entries are not always repeated. Inconclusive results are not listed. Calls of active or inactive are those of the source. Calls follow the shape of the dose curve; as a rule, active = well fitted curve in the direction sought with a large enough effect; inconclusive = small, poorly fitted or top-dose-only effect, or another doubt; inactive = no such curve, though single readings can be large; an effect the other way counts as inactive or inconclusive.

Legend:
[1] = Viability qHTS for spleen associated tyrosine kinase inhibitor (SYKi) naive MV4-11 cells (AID 1963823); also: nearly all actives have a fitted effect of over 40% in size; also: potency is read from the fitted curve at half-maximal effect
Outline: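 CellTiter-Glo luminescence, 10 min room-temperature incubation, gave viability. Cells: naive MV4-11 (500/well), treated 72 hr at 37 C, 5% CO2.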

[2] = Cellular viability qHTS for adrenocortical cancer (ACC) cell line SW-13 (AID 1963989); settings: SW-13 ACC cells viability, CellTiter-Glo, 48 h; activity (max response): stronger effect = lower value; also: nearly all actives have a fitted effect of over 65% in size; also: potency is read from the fitted curve at half-maximal effect;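 as to activity (max response): cells grown in serum-free medium with ITS supplement; % is scaled to controls: 0 for no effect and ±100 for the full control effect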
Outline: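 Viability was read as CellTiter-Glo luminescence after 48 h compound treatment (up to 46 uM final) of SW-13 cells grown serum-free; titration curves were fit with a four-parameter logistic model to give IC50 and efficacy.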

[3] = Cellular viability qHTS for adrenocortical cancer (ACC) cell line NCI-H295R (AID 1963990); also: nearly all actives have a fitted effect of over 60% in size; also: potency is read from the fitted curve at half-maximal effect
Outline: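 CellTiter-Glo ATP luminescence, read 48 h after compound addition, measured viability of NCI-H295R adrenocortical cells grown serum-free with ITS. Final concentrations spanned up to 46 uM. Data normalized to DMSO and doxorubicin, fitted for IC50 and maximal response.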

[4] = Quantitative highthroughput screen to assess conditional lethalithy of NOMO1 cells grown in RPMI1640 with dialyzed fetal bovine serum (RPMI+ds) (AID 1963877); also: nearly all actives have a fitted effect of over 30% in size; also: potency is read from the fitted curve at half-maximal effect;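 as to Viability: series mostly up to about 46 µM; 100% = DMSO control wells and 0% = empty wells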
Outline: (§1)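 Each medium arm—HPLM with 10% dialyzed FBS, or RPMI1640 with 5 mM glucose and 10% untreated or dialyzed FBS—was screened against an 11-point, 3-fold compound titration for 48 h at 37 °C, with CellTiter-Glo luminescence as endpoint.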

[5] = Quantitative highthroughput screen to assess conditional lethalithy of SEM cells grown in RPMI1640 with unreated serum (RPMI+s) (AID 1963883); also: nearly all actives have a fitted effect of over 35% in size; also: potency is read from the fitted curve at half-maximal effect;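 as to Viability: 100% = DMSO wells and 0% = empty wells without cells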
Outline: as §1

[6] = Quantitative highthroughput screen to assess conditional lethalithy of NOMO1 cells grown in RPMI1640 with untreated serum (RPMI+s) (AID 1963876);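 also: 100% = DMSO wells and 0% = empty wells without cells; nearly all actives have a fitted effect of over 35% in size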
Outline: as §1

[7] = Quantitative highthroughput screen to assess conditional lethalithy of NOMO1 cells grown in Human Plasma-Like Medium with dialyzed fetal bovine serum (HPLM+ds) (AID 1963878); also: nearly all actives have a fitted effect of over 35% in size; also: potency is read from the fitted curve at half-maximal effect;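 as to Viability: 100% = DMSO wells and 0% = empty wells on each plate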
Outline: as §1

[8] = Quantitative highthroughput screen to assess conditional lethalithy of P12 Ichikawa cells grown in Human Plasma-Like Medium with dialyzed fetal bovine serum (HPLM+ds) (AID 1963879); settings: Potency: viability; also: nearly all actives have a fitted effect of over 35% in size; also: potency is read from the fitted curve at half-maximal effect; as to Viability: series mostly up to about 46 µM
Outline: as §1

[9] = Quantitative highthroughput screen to assess conditional lethalithy of SEM cells grown in Human Plasma-Like Medium with dialyzed fetal bovine serum (HPLM+ds) (AID 1963882); also: nearly all actives have a fitted effect of over 35% in size; also: potency is read from the fitted curve at half-maximal effect; as to Viability: series mostly up to about 46 µM
Outline: as §1

[10] = Quantitative highthroughput screen to assess conditional lethalithy of P12 Ichikawa cells grown in RPMI1640 with dialyzed fetal bovine serum (RPMI+ds) (AID 1963880); settings: Potency: P12-Ichikawa viability
Outline: as §1

[11] = Viability qHTS for spleen associated tyrosine kinase inhibitor (SYKi) drug resistant MV4-11 cells (AID 1963824); also: nearly all actives have a fitted effect of over 35% in size
Outline: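 CellTiter-Glo luminescence, read 10 min after reagent addition, reports viability after a 72 hr compound exposure. Cells are an MV4-11 line made resistant to SYK inhibition, seeded at 500 per well onto compound-containing plates.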

[12] = Quantitative highthroughput screen to assess conditional lethalithy of P12 Ichikawa cells grown in RPMI1640 with untreated serum (RPMI+s) (AID 1963881); settings: Potency: viability; also: nearly all actives have a fitted effect of over 35% in size; also: potency is read from the fitted curve at half-maximal effect;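 as to Viability: series mostly up to about 46 µM; 100% = DMSO wells and 0% = empty wells without cells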
Outline: as §1

[13] = Quantitative highthroughput screen to assess conditional lethalithy of SEM cells grown in RPMI1640 with dialyzed fetal bovine serum (RPMI+ds) (AID 1963884)
Outline: as §1

COP(=S)(OC)Oc1ccc(S(N)(=O)=O)cc1
inactive: Potency [1] | activity (max response) [2] 5.57% | Potency [3]

O=C(O)CNC(=O)c1c(O)c2ccccc2n(Cc2ccccc2)c1=O
inactive: Potency [1] | Potency [4] | Potency [5]

CCN(CC)C(=O)N[C@@H]1C=C2c3cccc4[nH]cc(c34)C[C@@H]2N(C)C1
inactive: Potency [1] | activity (max response) [2] 5.3% | Potency [3]

O=C(Oc1ccc([N+](=O)[O-])cc1)N1CCN(Cc2cccc(Oc3ccccc3)c2)CC1
inactive: Potency [6] | Potency [4] | Potency [7] | Potency [8] | Potency [9]
active: Potency [1] 16.4 µM

CC1=C2[C@H]3OC(=O)[C@@H](C)[C@@H]3CC[C@@]2(C)C=CC1=O
inactive: Potency [1] | activity (max response) [2] -9.75% | Potency [3]

C[C@](O)(COc1ccc(C#N)cc1)C(=O)Nc1ccc(C#N)c(C(F)(F)F)c1
inactive: Potency [6] | Potency [4] | Potency [7] | Potency [8] | Potency [10]
active: Potency [1] 18.6 µM | Potency [2] 22.4 µM | Potency [3] 17.8 µM

Nc1ccc(Cl)cc1C(=O)c1ccccc1F
inactive: Potency [1] | activity (max response) [2] -12.6%

COC[C@H]1OC(=O)c2coc3c2[C@@]1(C)C1=C(C3=O)[C@@H]2CC[C@H](O)[C@@]2(C)C[C@@H]1OC(C)=O
active: Potency [1] 11.6 µM | Potency [7] 13.2 µM
inactive: Potency [4]

CC[C@H]1C[C@H]2[C@@H]3CCC4=CC(=O)CC[C@@H]4[C@H]3CC[C@]2(C)[C@H]1O
active: Potency [1] 18.8 µM
inactive: activity (max response) [2] -16.6%

C[C@]12CCC(=O)C=C1CC[C@@H]1[C@@H]2CC[C@]2(C)C(=O)CC[C@@H]12
inactive: Potency [1] | activity (max response) [2] -7.18% | Potency [3]

CCOP(=S)(OCC)O/N=C(\C#N)c1ccccc1
inactive: Potency [1] | activity (max response) [2] 0.816% | Potency [3]

CCOC(=O)c1ncn2c1CN(C)C(=O)c1c(I)cccc1-2
inactive: Potency [1] | activity (max response) [2] -2.47% | Potency [3]

NC(=O)CS(=O)C(c1ccccc1)c1ccccc1 (stereo not drawn)
inactive: Potency [1] | activity (max response) [2] 12.6% | Potency [3]

COc1cc(CC(C)N)cc(OC)c1OC (stereo not drawn)
inactive: Potency [1] | activity (max response) [2] -27.2% | Potency [3]

CN1C(=O)NC(=O)C(C)(C2=CCCCC2)C1=O (stereo not drawn)
inactive: Potency [1] | Potency [11] | Potency [3]

CC(=O)Nc1ccc(OC[C@](C)(O)C(=O)Nc2ccc([N+](=O)[O-])c(C(F)(F)F)c2)cc1
active: Potency [1] 16.6 µM
inactive: Potency [7] | Potency [8] | Potency [12] | activity (max response) [2] 0.634% | Potency [3]

Cc1sc2c(c1C)C(c1ccc(Cl)cc1)=N[C@@H](CC(=O)OC(C)(C)C)c1nnc(C)n1-2
active: Potency [1] 0.105 µM | Potency [4] 0.372 µM | Potency [8] 1.66 µM | Potency [12] 1.87 µM | Potency [9] 0.166 µM | Potency [5] 0.235 µM | Potency [13] 0.209 µM | Potency [3] 3.98 µM

NCCc1ccc(O)cc1
inactive: Potency [1] | activity (max response) [2] 4.68% | Potency [3]

C[C@@H]1C[C@@H]([C@H](O)CC2CC(=O)NC(=O)C2)C(=O)[C@@H](C)C1
active: Potency [1] 376 nM and 417 nM | Potency [12] 0.264 µM | Potency [5] 0.332 µM | Potency [2] 1.84 µM and 1.78 µM | Potency [3] 920 nM and 1 µM

CC(=O)OCC1=C(C(=O)O)N2C(=O)[C@@H](N)[C@H]2SC1
inactive: Potency [1] | activity (max response) [2] 5.22% | Potency [3]

COP(=S)(OC)Oc1ccc(SC)c(C)c1
inactive: Potency [1] | activity (max response) [2] 5.91% | Potency [3]

Oc1ccc(Cl)cc1Cc1ccccc1
active: Potency [1] 24.6 µM | Potency [2] 35.5 µM | Potency [3] 12.6 µM and 23.1 µM

c1ccc2c(c1)sc1ccccc12
inactive: Potency [1] | activity (max response) [2] 0.898% | Potency [3]

C[C@@H]1CN(C2CCC(C#N)(c3ccc(F)cc3)CC2)CC[C@]1(C(=O)O)c1ccccc1 (stereo partly drawn)
inactive: Potency [1] | activity (max response) [2] -0.484% | Potency [3]
